# About 79,000 compounds went through this panel and 15% of them were active in at least one assay; those are over-represented in the sample as a whole. Unmarked numbers belong to inactive results. Active and inactive are the calls of the source. No stated cut-off is given here; in the data, active means growth inhibition above about 70%; inactive means the rest.
# Tests used:
# [1] = NCI Yeast Anticancer Drug Screen. Data for the wt1 strain (AID 149);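 further: 0% = growth of vehicle-treated wt1 cultures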; settings: S. cerevisiae wt1 strain (SPY 50644) growth inhibition, active compounds read high
# Method in brief: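 Measured: growth of wt1 yeast under compound versus vehicle treatment, reported as inhibition.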
# [2] = NCI Yeast Anticancer Drug Screen. Data for the rad50EPP+ strain (AID 151);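 further: 0% = growth of vehicle-treated control cultures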; settings: S. cerevisiae rad50 mutant strain, active compounds read high
# Method in brief: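 Genetically defined yeast (rad50EPP+, DNA damage repair alteration) is grown with compound, and inhibition of growth is expressed relative to vehicle-treated controls.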
# [3] = NCI Yeast Anticancer Drug Screen. Data for the mgt1 strain (AID 153); settings: S. cerevisiae mgt1 mutant growth inhibition, active compounds read high
# Method in brief: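 In the mgt1 strain, test compounds were added and growth inhibition was determined relative to vehicle-treated controls.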
# [4] = NCI Yeast Anticancer Drug Screen. Data for the rad50 strain (AID 155);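 further: 0% = growth of vehicle-only cultures of the same strain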; settings: S. cerevisiae rad50 strain growth inhibition, active compounds read high
# Method in brief: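 Growth of the mutant yeast was measured after compound exposure and referenced to vehicle-treated cultures.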
# [5] = NCI Yeast Anticancer Drug Screen. Data for the mec2-1 strain (AID 157); settings: S. cerevisiae mec2-1 strain, active compounds read high
# Method in brief: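 Each compound was tested on mec2-1 yeast, a strain altered in DNA damage repair or cell cycle control. Growth inhibition is reported relative to vehicle.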
# [6] = NCI Yeast Anticancer Drug Screen. Data for the rad14 strain (AID 159);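 further: 0% = growth of vehicle-treated control cultures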; settings: S. cerevisiae rad14 strain growth inhibition, active compounds read high
# Method in brief: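 Here, inhibition of yeast growth was measured after compound exposure, using a strain with a genetic defect in DNA damage repair and vehicle-treated cultures as the reference.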
# [7] = NCI Yeast Anticancer Drug Screen. Data for the sgs1 mgt1 strain (AID 161);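 further: 0% = growth of cultures given vehicle only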; settings: S. cerevisiae sgs1 mgt1 strain, active compounds read high
# Method in brief: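 Genetically altered yeast, compound exposure, growth inhibition relative to vehicle.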
# [8] = NCI Yeast Anticancer Drug Screen. Data for the CLN2oe strain (AID 163);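 further: 0% = growth of vehicle-only control cultures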; settings: S. cerevisiae CLN2oe strain, active compounds read high
# Method in brief: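 First, the altered yeast strain was treated with each compound; second, its growth was measured; finally, inhibition was derived by comparison with vehicle controls.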
# [9] = NCI Yeast Anticancer Drug Screen. Data for the cln2 rad14 strain (AID 165);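 further: 0% = growth equal to vehicle treated cultures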; settings: S. cerevisiae cln2 rad14 strain, active compounds read high
# Method in brief: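 Test compounds were added to cln2 rad14 yeast cultures; inhibition of growth was then determined by comparison with vehicle treatment.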
# [10] = NCI Yeast Anticancer Drug Screen. Data for the bub3 strain (AID 167); settings: S. cerevisiae bub3 mutant strain, active compounds read high
# Method in brief: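 Whole-cell yeast assay. The mutant strain was incubated with compounds, and growth inhibition was determined by comparison with vehicle-treated cells.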
# [11] = NCI Yeast Anticancer Drug Screen. Data for the wt2 strain (AID 169);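 further: 0% = growth of vehicle-treated yeast cultures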; settings: S. cerevisiae wt2 strain growth inhibition, active compounds read high
# Method in brief: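 The panel's yeast strains carry defined changes in DNA repair or cell cycle genes. Each strain is grown with compound, and growth loss is scored relative to vehicle.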
# [12] = NCI Yeast Anticancer Drug Screen. Data for the mlh1 strain (AID 171);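 further: 0% = growth of vehicle-treated control cultures of the same strain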; settings: S. cerevisiae mlh1 strain growth inhibition, active compounds read high
# Method in brief: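 Inhibition values reflect reduced yeast growth in the presence of compound, referenced to vehicle controls, using a strain chosen for its alteration in DNA repair or cell cycle control.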
# [13] = NCI Yeast Anticancer Drug Screen. Data for the sgs1 strain (AID 173);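 further: 0% = growth of vehicle-only control cultures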; settings: S. cerevisiae sgs1 mutant, active compounds read high
# Method in brief: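 Vehicle-treated cultures served as reference for growth inhibition of a yeast strain altered in DNA damage repair or cell cycle control after compound exposure.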
# [14] = NCI Yeast Anticancer Drug Screen. Data for the mlh1 rad18 strain (AID 175); settings: S. cerevisiae mlh1 rad18 strain growth inhibition, active compounds read high
# Method in brief: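 Inhibition values reflect reduced growth of mutant yeast versus vehicle-treated controls following compound exposure; the mutations affect DNA damage repair.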
# [15] = NCI Yeast Anticancer Drug Screen. Data for the rad18 strain (AID 177); settings: S. cerevisiae rad18 mutant growth inhibition, active compounds read high
# Method in brief: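 Steps: expose repair-mutant yeast to compound; measure growth; express as inhibition relative to vehicle control.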
# [16] = at 5.0 µM (retest, dose inferred, filed as 0.5)
# [17] = at 50.0 µM (retest, dose inferred, filed as 5.0)
structure (smiles),measurement,setting,value
Cc1ccc(CSC(N)=Nc2ccccc2)cc1C,growth inhibition,[1]; at 1.2 µM,3%
same,growth inhibition,[1]; at 3.7 µM,13%
same,growth inhibition,[1]; at 11.0 µM,0%
same,growth inhibition,[1]; at 33.0 µM,4%
same,growth inhibition,[1]; at 100.0 µM,21%
same,growth inhibition,[2]; at 1.2 µM,4%
same,growth inhibition,[2]; at 3.7 µM,12%
same,growth inhibition,[2]; at 11.0 µM,11%
same,growth inhibition,[2]; at 33.0 µM,4%
same,growth inhibition,[2]; at 100.0 µM,15%
same,growth inhibition,[3]; at 1.2 µM,6%
same,growth inhibition,[3]; at 3.7 µM,-1%
same,growth inhibition,[3]; at 11.0 µM,-8%
same,growth inhibition,[3]; at 33.0 µM,14%
same,growth inhibition,[3]; at 100.0 µM,81% (active)
same,growth inhibition,[4]; at 1.2 µM,9%
same,growth inhibition,[4]; at 3.7 µM,5%
same,growth inhibition,[4]; [16],5%
same,growth inhibition,[4]; at 11.0 µM,14%
same,growth inhibition,[4]; at 33.0 µM,22%
same,growth inhibition,[4]; [17],40%
same,growth inhibition,[4]; at 50.0 µM,61.5%
same,growth inhibition,[4]; at 100.0 µM,30%
same,growth inhibition,[5]; at 1.2 µM,-3%
same,growth inhibition,[5]; at 3.7 µM,10%
same,growth inhibition,[5]; [16],-11%
same,growth inhibition,[5]; at 11.0 µM,-11%
same,growth inhibition,[5]; at 33.0 µM,1%
same,growth inhibition,[5]; [17],-22%
same,growth inhibition,[5]; at 50.0 µM,24.2%
same,growth inhibition,[5]; at 100.0 µM,40%
same,growth inhibition,[6]; at 1.2 µM,-22%
same,growth inhibition,[6]; at 3.7 µM,-14%
same,growth inhibition,[6]; at 11.0 µM,-17%
same,growth inhibition,[6]; at 33.0 µM,10%
same,growth inhibition,[6]; at 100.0 µM,64%
same,growth inhibition,[7]; [16],-10%
same,growth inhibition,[7]; [17],38%
same,growth inhibition,[7]; at 50.0 µM,53.2%
same,growth inhibition,[8]; at 1.2 µM,6%
same,growth inhibition,[8]; at 3.7 µM,10%
same,growth inhibition,[8]; at 11.0 µM,-1%
same,growth inhibition,[8]; at 33.0 µM,7%
same,growth inhibition,[8]; at 100.0 µM,46%
same,growth inhibition,[9]; [16],-16%
same,growth inhibition,[9]; [17],14%
same,growth inhibition,[9]; at 50.0 µM,-4.5%
same,growth inhibition,[10]; at 1.2 µM,4%
same,growth inhibition,[10]; at 3.7 µM,5%
same,growth inhibition,[10]; [16],11%
same,growth inhibition,[10]; at 11.0 µM,-4%
same,growth inhibition,[10]; at 33.0 µM,14%
same,growth inhibition,[10]; [17],22%
same,growth inhibition,[10]; at 50.0 µM,80% (active)
same,growth inhibition,[10]; at 100.0 µM,34%
same,growth inhibition,[11]; at 1.2 µM,2%
same,growth inhibition,[11]; at 3.7 µM,-3%
same,growth inhibition,[11]; at 11.0 µM,-13%
same,growth inhibition,[11]; at 33.0 µM,-5%
same,growth inhibition,[11]; at 100.0 µM,66%
same,growth inhibition,[12]; at 1.2 µM,-7%
same,growth inhibition,[12]; at 3.7 µM,-12%
same,growth inhibition,[12]; at 11.0 µM,-6%
same,growth inhibition,[12]; at 33.0 µM,4%
same,growth inhibition,[12]; at 100.0 µM,66%
same,growth inhibition,[13]; at 1.2 µM,6%
same,growth inhibition,[13]; at 3.7 µM,0%
same,growth inhibition,[13]; at 11.0 µM,7%
same,growth inhibition,[13]; at 33.0 µM,19%
same,growth inhibition,[13]; at 100.0 µM,73% (active)
same,growth inhibition,[14]; [16],-5%
same,growth inhibition,[14]; [17],41%
same,growth inhibition,[14]; at 50.0 µM,42%
same,growth inhibition,[15]; at 1.2 µM,6%
same,growth inhibition,[15]; at 3.7 µM,-7%
same,growth inhibition,[15]; at 11.0 µM,2%
same,growth inhibition,[15]; at 33.0 µM,0%
same,growth inhibition,[15]; at 100.0 µM,31%
CC(=O)Cc1ccc[cH-]1.[Fe+2].c1cc[cH-]c1,growth inhibition,[1]; at 1.2 µM,1%
same,growth inhibition,[1]; at 3.7 µM,2%
same,growth inhibition,[1]; at 11.0 µM,14%
same,growth inhibition,[1]; at 33.0 µM,10%
same,growth inhibition,[1]; at 100.0 µM,7%
same,growth inhibition,[2]; at 1.2 µM,3%
same,growth inhibition,[2]; at 3.7 µM,4%
same,growth inhibition,[2]; at 11.0 µM,8%
same,growth inhibition,[2]; at 33.0 µM,15%
same,growth inhibition,[2]; at 100.0 µM,13%
same,growth inhibition,[3]; at 1.2 µM,8%
same,growth inhibition,[3]; at 3.7 µM,11%
same,growth inhibition,[3]; at 11.0 µM,21%
same,growth inhibition,[3]; at 33.0 µM,11%
same,growth inhibition,[3]; at 100.0 µM,20%
same,growth inhibition,[4]; at 1.2 µM,12%
same,growth inhibition,[4]; at 3.7 µM,24%
same,growth inhibition,[4]; [16],-14%
same,growth inhibition,[4]; at 11.0 µM,22%
same,growth inhibition,[4]; at 33.0 µM,22%
same,growth inhibition,[4]; [17],8%
same,growth inhibition,[4]; at 50.0 µM,96.2% (active)
same,growth inhibition,[4]; at 100.0 µM,62%
same,growth inhibition,[5]; at 1.2 µM,-5%
same,growth inhibition,[5]; at 3.7 µM,-5%
same,growth inhibition,[5]; [16],-6%
same,growth inhibition,[5]; at 11.0 µM,-1%
same,growth inhibition,[5]; at 33.0 µM,12%
same,growth inhibition,[5]; [17],-12%
same,growth inhibition,[5]; at 50.0 µM,60.6%
same,growth inhibition,[5]; at 100.0 µM,18%
same,growth inhibition,[6]; at 1.2 µM,0%
same,growth inhibition,[6]; at 3.7 µM,-5%
same,growth inhibition,[6]; at 11.0 µM,13%
same,growth inhibition,[6]; at 33.0 µM,34%
same,growth inhibition,[6]; at 100.0 µM,49%
same,growth inhibition,[7]; [16],-4%
same,growth inhibition,[7]; [17],12%
same,growth inhibition,[7]; at 50.0 µM,86.8% (active)
same,growth inhibition,[8]; at 1.2 µM,4%
same,growth inhibition,[8]; at 3.7 µM,5%
same,growth inhibition,[8]; at 11.0 µM,17%
same,growth inhibition,[8]; at 33.0 µM,23%
same,growth inhibition,[8]; at 100.0 µM,23%
same,growth inhibition,[9]; [16],-7%
same,growth inhibition,[9]; [17],7%
same,growth inhibition,[9]; at 50.0 µM,40.5%
same,growth inhibition,[10]; at 1.2 µM,-4%
same,growth inhibition,[10]; at 3.7 µM,-10%
same,growth inhibition,[10]; [16],-4%
same,growth inhibition,[10]; at 11.0 µM,7%
same,growth inhibition,[10]; at 33.0 µM,13%
same,growth inhibition,[10]; [17],15%
same,growth inhibition,[10]; at 50.0 µM,72.5% (active)
same,growth inhibition,[10]; at 100.0 µM,21%
same,growth inhibition,[11]; at 1.2 µM,2%
same,growth inhibition,[11]; at 3.7 µM,5%
same,growth inhibition,[11]; at 11.0 µM,13%
same,growth inhibition,[11]; at 33.0 µM,17%
same,growth inhibition,[11]; at 100.0 µM,32%
same,growth inhibition,[12]; at 1.2 µM,-1%
same,growth inhibition,[12]; at 3.7 µM,-3%
same,growth inhibition,[12]; at 11.0 µM,-2%
same,growth inhibition,[12]; at 33.0 µM,7%
same,growth inhibition,[12]; at 100.0 µM,29%
same,growth inhibition,[13]; at 1.2 µM,0%
same,growth inhibition,[13]; at 3.7 µM,0%
same,growth inhibition,[13]; at 11.0 µM,9%
same,growth inhibition,[13]; at 33.0 µM,23%
same,growth inhibition,[13]; at 100.0 µM,46%
same,growth inhibition,[14]; [16],3%
same,growth inhibition,[14]; [17],68%
same,growth inhibition,[14]; at 50.0 µM,92.7% (active)
same,growth inhibition,[15]; at 1.2 µM,6%
same,growth inhibition,[15]; at 3.7 µM,17%
same,growth inhibition,[15]; at 11.0 µM,29%
same,growth inhibition,[15]; at 33.0 µM,10%
same,growth inhibition,[15]; at 100.0 µM,35%

# From PubChem BioAssay (NCI)
